Measurements as given in PubChem BioAssay AID588726 (The Scripps Research Institute Molecular Screening Center, 2011).
Screen size: about 360,000 compounds; about 8,200 (2.3%) were called active. Cut-off read from the data, not from the text of the source: active = inhibition above about 27%; inactive = the rest. The entries come from a sample that favours actives as a whole.

Target: Fructose-bisphosphate aldolase (Mycobacterium tuberculosis (strain ATCC 25618 / H37Rv)) (UniProt P9WQA3)
Assay: Mtb FBA enzyme inhibitors, primary screen, biochemical, fluorescence, strain H37Rv (AID 588726);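 note: 0% = vehicle and 100% = reference inhibitor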
Settings: purified M. tuberculosis FBA, fluorescence read-out, at 1 µM, active compounds read high

Chain of Fructose-bisphosphate aldolase (Mycobacterium tuberculosis (strain ATCC 25618 / H37Rv)) (P9WQA3 whole entry, looked up): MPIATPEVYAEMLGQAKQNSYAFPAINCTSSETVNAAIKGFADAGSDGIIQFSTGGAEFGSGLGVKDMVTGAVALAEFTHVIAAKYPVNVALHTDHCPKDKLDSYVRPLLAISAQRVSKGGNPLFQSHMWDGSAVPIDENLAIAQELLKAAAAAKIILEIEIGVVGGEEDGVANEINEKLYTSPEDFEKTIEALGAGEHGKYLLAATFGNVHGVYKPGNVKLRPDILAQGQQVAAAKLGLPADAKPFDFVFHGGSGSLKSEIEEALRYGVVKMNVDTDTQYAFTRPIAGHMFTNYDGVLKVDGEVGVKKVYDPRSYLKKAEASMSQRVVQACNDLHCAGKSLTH

SMILES	inhibition
CCCCCN(C(=O)NC(=O)Nc1ccccc1OC)S(C)(=O)=O	-0.28% (inactive)
CC1CCCCC1NC(=O)c1cn(C)c2ccc(S(=O)(=O)N3CCOCC3)cc2c1=O (stereo not drawn)	-7.99% (inactive)
Cc1nn2c(c1-c1ccccc1)N=C(c1ccco1)CC2c1ccccc1 (stereo not drawn)	-3.5% (inactive)
Cc1ccc(NC(=O)C(CC(=O)O)C2CCCO2)c(C)c1 (stereo not drawn)	2.55% (inactive)
O=S(=O)(c1ccc(Cl)cc1)c1nc(-c2ccccc2F)oc1NCCN1CCOCC1	-1.99% (inactive)
O=C(O)CSc1nccn1-c1cccc(Cl)c1	3.31% (inactive)
CN(C)c1ccnc(Nc2ccc(F)cc2)c1C#N	-3.67% (inactive)
O=S(=O)(c1ccccc1)c1nc(-c2ccccc2)oc1NCCCN1CCOCC1	-3.13% (inactive)
Cc1ccc(-c2nn(-c3cccc(F)c3)cc2CNCCc2ccncc2)o1	3.67% (inactive)
NNc1cccc(C=Cc2ccccc2)cc1=O	21.6% (inactive)
COc1cccc(NC(=O)CC(c2ccc(OC(C)C)cc2)c2ccccc2OC)c1 (stereo not drawn)	1.51% (inactive)
CC1(C)Cc2cccc(OCC(=O)N3CCN(c4ccc([N+](=O)[O-])cc4)CC3)c2O1	-5.39% (inactive)
COc1ccc(C(=O)CN2C(=O)NC3(CCc4ccccc43)C2=O)c(OC)c1 (stereo not drawn)	1.92% (inactive)
CCCCCC1CC(COc2ccccc2)OC1=O (stereo not drawn)	-2.11% (inactive)
COc1cc2sc(C)nc2cc1C	4.23% (inactive)
CCOC(=O)N1CCC(NC(=O)Cn2cc3c(n2)CCCCC3)CC1	3.04% (inactive)
CN(C)c1ccc(C2Nc3ccccc3C(=O)N2NS(=O)(=O)c2ccccc2)cc1 (stereo not drawn)	-0.05% (inactive)
O=C(NC1CC1)C(Cc1ccccc1)NS(=O)(=O)c1ccccc1F (stereo not drawn)	2.61% (inactive)
O=C(Cc1ccccc1[N+](=O)[O-])N1CCN(Cc2ccc3c(c2)OCO3)CC1	0.16% (inactive)
CCCCn1c(-c2cccc(C)c2)nc2cc3[nH]c(=O)c(C(C)C)nc3cc21	87.6% (active)

SMILES	inhibition
O=C(NN1C(=O)C2C3C=CC(C3)C2C1=O)c1ccco1 (stereo not drawn)	8.04% (inactive)
COCCCn1c(C(=O)NC2CCCCC2)cc2c(=O)n3cccc(C)c3nc21	37.6% (active)
O=C(CCNC(=O)c1ccccc1)NN=Cc1ccc(Br)o1	0.48% (inactive)
O=S(=O)(c1ccc(F)cc1)N1CCN(C(=S)NC2CCCC2)CC1	0.47% (inactive)
CCN(CC)S(=O)(=O)c1ccc(N2CC(C(=O)NCc3cccnc3)CC2=O)cc1 (stereo not drawn)	1.11% (inactive)
CC(=O)NC(Cc1ccc(F)c(F)c1)C(=O)NC1CCN(C(=O)c2ccc(C)cc2)CC1 (stereo not drawn)	-2.53% (inactive)
COc1cc(CN2CCCN(C)CC2)c([N+](=O)[O-])cc1OC	2.5% (inactive)
CC(=O)c1nn(-c2ccccc2)c(=Nc2ccccc2)cc1C	2.4% (inactive)
CCc1ccccc1NC(=O)CCOc1ccccc1	0.8% (inactive)
CC(=O)c1sc2nc(SCC(=O)N3CCCCC3)[nH]c(=O)c2c1C	30.5% (active)
O=C(COc1ccc2oc3c(c2c1)CCCC3)Nc1ccccn1	1.77% (inactive)
Cc1sc2ccccc2c1CNC[C@H]1O[C@@H](n2ccc(=O)[nH]c2=O)[C@H](O)[C@@H]1O	1.01% (inactive)
O=C(Nc1c(Cl)cccc1Cl)C1CCC1	5.25% (inactive)
COc1ccc2oc(=O)c(C(=O)N3CCCC3)cc2c1	27.7% (active)
Cc1ccc2nc(-c3ccc(NC(=O)c4cccnc4)cc3)oc2c1	-7.14% (inactive)
CC(C)C1CCN(C(=O)C2CCC(=O)N(C3CCCCCC3)C2)CC1 (stereo not drawn)	-1.51% (inactive)
CC(=O)NC(CC(=O)Nc1nccs1)c1ccccc1 (stereo not drawn)	6.36% (inactive)
Cc1ccc(C=O)c([B-](F)(F)F)c1	2.07% (inactive)
CCC1CCCCN1C(=O)CSc1nc2c(c(=O)n(C)c(=O)n2C)n1C (stereo not drawn)	0.65% (inactive)
COc1ccc(S(=O)(=O)NC(=O)C2(C)CCN2C(=O)c2ccccc2CCc2ccccc2)cc1 (stereo not drawn)	0.28% (inactive)

SMILES	inhibition
Cn1c(=O)n(C)c(=O)n(CC(=O)N2CCCCC2)c1=O	-2.14% (inactive)
CN1C(=O)c2ccc(NC(=O)c3c(F)c(F)c(F)c(F)c3F)cc2C1=O	37.5% (active)
C=CCOc1ccc(/C=C/C(=O)OCC(=O)NCC2CCCO2)cc1 (stereo not drawn)	1.08% (inactive)
Cc1nonc1OCCn1nnnc1N	-0.1% (inactive)
Cc1ccc2c(NC(=O)C3CC3)cccc2n1	3.11% (inactive)
O=C1OCCN1C(=O)[C@H]1[C@H](c2ccc(Cl)cc2)C(c2cccc(Cl)c2)=NN1c1ccc(Br)cc1	57.4% (active)
CN1OC[C@@H]2CN(C(=O)C(C)(C)C)[C@H](c3ccc(-n4ccnc4)cc3)C[C@@H]21	3.11% (inactive)
O=C(Nc1cccc(Cl)c1)Nc1ccccc1NS(=O)(=O)c1cccs1	-6.91% (inactive)
Cc1ccc(C(=O)c2coc3ccc(O)c(CN(C)C)c23)cc1	-0.7% (inactive)
CN(C(=O)COc1nnc(-c2cccs2)c(-c2cccs2)n1)c1ccccc1	3.91% (inactive)
Cc1nc2cccnc2nc1C	-0.64% (inactive)
CCCNc1ncnc2sc(C)c(C)c12	2.22% (inactive)
OCC1(CO)CC2(C1)CC(CO)(CO)C2	0.01% (inactive)
CC[C@]12c3[nH]c4cc(CCC(=O)N(C)C)ccc4c3CCN1C(=O)[C@@H](CC(=O)NCC13CC4CC(CC(C4)C1)C3)C[C@@H]2C(=O)N1CCN(C(=O)C2CC2)CC1	0.95% (inactive)
CCNC(=O)c1cccc(NC(=O)C2CC(=O)N(CCc3ccccc3)C2)c1 (stereo not drawn)	3.18% (inactive)
Cc1ccc(NC(=O)CN(C)C(=O)COC(=O)c2nccnc2N)cc1	88.8% (active)
CC(C)(C)c1ccc(C(=O)NCCn2c(N)c(C#N)c3nc4ccccc4nc32)cc1	144% (active)
Cc1cccn2c(=O)c3cc(C(=O)NCC4CCCO4)c(=N)n(Cc4ccc(F)cc4)c3nc12 (stereo not drawn)	186% (active)
